Screens (PubChem)
ALDH1A1 inh – inhibitors of human aldehyde dehydrogenase 1A1 | P00352 | Purified ALDH1A1, NADH fluorescence, propionaldehyde substrate | Potency, µM (series often up to 75.3 µM), without a hit: top-dose activity, negative = inhibition, usual class: inhibitors | hit rate 7.3% among 220,000; active = well fitted inhibition curve with a large enough effect, not every such curve was filed as active; inconclusive = small, poorly fitted or top-dose-only effect, or another doubt; inactive = no such curve, though single readings can be large or run the other way;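 also: plate controls were no enzyme wells and a reference inhibitor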
Tau FP inhib – inhibitors of human tau fibril formation; hit rate 0.39% among 280,000; AID 1468; K18 P301L tau heparin fibrillization, Alexa594 FP, 6 h; Potency, µM (doses to about 57.7 µM), for inactives: top-dose activity, negative = inhibition, most hits filed as inhibitors; also: nearly all actives have a fitted effect of over 55% in size
Target sequence (P10636 561-689 P618L limits assumed): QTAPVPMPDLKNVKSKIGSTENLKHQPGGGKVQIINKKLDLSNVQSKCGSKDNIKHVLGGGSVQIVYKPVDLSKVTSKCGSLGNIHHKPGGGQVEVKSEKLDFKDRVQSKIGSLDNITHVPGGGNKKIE
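Recombinant K18 P301L […], labeled with Alexa 594 at 0.24 uM over 15 uM unlabeled; heparin inducer 20 uM final; 37 C, 6 hr; FP endpoint.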
Tau ThT inhib – tau fibrillization inhibition (ThT binding) | hit rate 2.1% among 270,000 | recombinant tau K18 P301L, heparin-induced fibrillization, ThT fluorescence | P10636 | Potency, µM (doses to about 57.4 µM), for inactives: top-dose activity, negative = inhibition, usual class: inhibitors; also: nearly all actives have a fitted effect of over 55% in size
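Aggregation was driven by heparin (20 uM final) acting on recombinant tau […] bearing P301L in 100 mM sodium acetate pH 7; fibrils were detected with Thioflavin T.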
Tau fluor cs – counter-screen for tau fibril formation inhibitors; tau K18 P301L (four-repeat tau fragment) Alexa594 fluorescence, heparin fibrillization; Potency, µM (series often up to 57.7 µM), for the others: top-dose activity change, negative = decrease; hit rate 0.93% among 280,000; also: nearly all actives have a fitted effect of over 55% in size
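Human K18 P301L tau (15 uM unlabeled plus 0.24 uM Alexa 594-labeled, final) in 100 mM sodium acetate pH 7 was mixed with compound and 20 uM heparin and incubated 6 hr at 37 C.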
HPGD inh – blocks human HPGD enzyme activity; purified HPGD, NADH fluorescence kinetic, PGE2 substrate; Potency, µM, inactives show top-dose activity change, negative = inhibition, hits mostly inhibitors; hit rate 4.3% among 150,000; active = well fitted inhibition curve with a large enough effect, not every such curve was filed as active; inconclusive = small, poorly fitted or top-dose-only effect, or another doubt; inactive = no such curve, though single readings can be large or run the other way
Target sequence (P15428 whole entry, looked up): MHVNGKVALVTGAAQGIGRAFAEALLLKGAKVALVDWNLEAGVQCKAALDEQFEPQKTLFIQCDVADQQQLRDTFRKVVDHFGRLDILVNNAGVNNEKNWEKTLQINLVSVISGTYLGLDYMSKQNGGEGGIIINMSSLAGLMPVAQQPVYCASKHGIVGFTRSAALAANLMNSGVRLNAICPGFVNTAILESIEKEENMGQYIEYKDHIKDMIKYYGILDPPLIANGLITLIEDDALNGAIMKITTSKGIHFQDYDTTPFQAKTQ
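20 nM HPGD preincubated 15 min at room temperature with compound in 50 mM Tris-HCl pH 8, 0.01% Tween 20. Started with 1 mM NAD+ and 30 uM prostaglandin E2; NADH fluorescence (360/450 nm) read 5 times over 30-s intervals, last minus first.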
NPSR antag – blocks cAMP signaling of the human neuropeptide S receptor; Q6W5P4; CHO-NPSR cells, cAMP TR-FRET, antagonist mode; Potency, µM (titrated, usually from 38.3 µM), without a hit: at the top dose activity change, negative = inhibition, actives largely listed as inhibitors; hit rate 1% among 220,000; also: nearly all actives have a fitted effect of over 50% in size
Numbers without * were called inactive; ? = inconclusive; . = no result given; [ ] = dose if it differs, or a comment. Most compounds without a hit are left out; they make up all but 9.5% or so of the library. Unless noted, calls follow the shape of the dose curve; as a rule, active = well fitted curve in the direction sought with a large enough effect; inconclusive = small, poorly fitted or top-dose-only effect, or another doubt; inactive = no such curve, though single readings can be large; an effect the other way counts as inactive or inconclusive. Unless noted, % is scaled to controls: 0 for no effect and ±100 for the full control effect; potency is read from the fitted curve at half-maximal effect.

SMILES | ALDH1A1 inh | Tau FP inhib | Tau ThT inhib | Tau fluor cs | HPGD inh | NPSR antag
CCOc1ccccc1CNC(=O)c1cn(-c2ccc(OC)cc2)c(=O)c2ccccc12 | . | 5% | ? | -6% | . | .
O=C(Nc1ccc(F)cc1)Nc1ccc(N2CCOCC2)c2nonc12 | 4% | 14% | 2.8µM* | -23% | . | -6%
Cc1ccc2nc(-c3ccc(NC(=O)COC(=O)c4ccc(=O)[nH]c4)cc3)sc2c1 | 3.5µM* | -4% | 8% | 5% | ? | -7%
Cc1ccccc1OCC(=O)N1N=C(C(F)(F)F)CC1(O)C(C)(C)C (stereo not given) | 14µM* | -3% | ? | -17% | -11% | ?
CN(Cc1ccco1)C(=O)C(Cc1ccccc1)NS(=O)(=O)c1ccc2c(c1)CCC(=O)N2 (stereo not given) | 25µM* | 0% | ? | -13% | -6% | -15%[46.1 µM]
CCC1=C(c2ccc(C)cc2)S(=O)(=O)N=C1N1CCC(C(=O)NCCc2ccc(Cl)cc2)CC1 | . | 2% | -11% | -21% | . | .
COc1cccc(Cn2nnc3c(=O)[nH]c(C4CCN(C(=O)c5ccccc5Cl)CC4)nc32)c1 | . | 11% | -12% | -6% | . | .
Cc1ccc(NC(=O)COC(=O)Cc2csc(-c3cccc(F)c3)n2)cc1C | 11µM* | -10% | -1% | -5% | -16% | 0%
FC(F)(F)c1cc(NC(=S)Nc2ccc3ccccc3c2)cc(C(F)(F)F)c1 | -2% | 0% | -15% | ? | -21% | .
CCCCCCCN(C(=O)CCl)c1ccccc1C | 0.5µM* | 12% | -9% | -1% | -4% | -18%
COC(=O)c1ccc(NC(=S)NNC(=O)c2ccccc2)cc1 | 8.9µM* | -1% | ? | -24% | . | 11%
COC(=O)C1=C(C)NC(C)=C(C(=O)OC)C1c1ccco1 | . | -8% | -6% | -11% | . | -8%[7.67 µM]
Cc1ccc(-c2cc(C(=O)Nc3ccc(S(=O)(=O)N4CC(C)OC(C)C4)cc3)[nH]n2)c(O)c1 (stereo not given) | . | -14% | -6% | ? | . | ?
CCOC(=O)Cn1c(=O)n(-c2ccccc2OC)c2nc(-c3ccc(C(C)C)cc3)nc(C(N)=O)c21 | . | 4% | 3% | -2% | . | .
CC(=O)Nc1ccc(C(=O)CCl)cc1 | 0.045µM* | . | . | . | -12% | .
CCN(CC)CCNC(C(=O)Nc1cccc(C(C)=O)c1)c1ccccc1 (stereo not given) | 14µM* | -8% | -4% | -7% | . | -16%
COC(=O)C1=C(C)N(CCc2ccc(OC)c(OC)c2)C(=O)/C1=C\N(C)C | 14µM* | ? | 14µM* | -26% | -7% | -1%[46.1 µM]
COc1cc(Nc2nc(SCc3ccccc3F)nc3ccccc23)cc(OC)c1 | . | 7.1µM* | ? | ? | . | .
COC(=O)c1sccc1NC(=S)N1CCC(C(N)=O)CC1 | -2% | 0% | 6% | 5% | . | 29%
CC(C)(C)SCCNS(=O)(=O)c1ccc2ccccc2c1 | 15µM* | -4% | -14% | -23% | -21% | -8%[46.1 µM]
CC(=O)c1sc(N/N=C\c2cccc(Br)c2)nc1C | 25µM* | 5% | 14% | 13% | 28µM* | -1%
S=c1[nH]cc(Cc2ccccc2)s1 | 10µM* | 4% | -1% | 2% | 20µM* | -2%
CSC1=Nc2sc3c(c2C2=NCCN12)CCCC3 | 14µM* | -5% | -12% | -8% | . | -1%[46.1 µM]
O=c1c2ccccc2nc(COc2ccccc2)n1/N=C/c1ccc(O)cc1O | . | -4% | ? | 16µM*[quencher] | . | -48%
COC(=O)N1CCC2(CCCN(C(=O)Nc3cccc(F)c3)C2)CC1 | 1% | . | . | . | -4% | .
CC(=O)NC(=S)Nc1ccc2oc(=O)ccc2c1 | 8.9µM* | 0% | -18% | -10% | . | -8%
CCOC(=O)CN1CC23C=CC(O2)C(C(=O)NCc2cccs2)C3C1=O (stereo not given) | 12% | ? | 1% | -1% | -3% | -8%[46.1 µM]
CCOC(=O)c1ccc[n+](C(C)C(=O)c2ccc(-c3ccccc3)cc2)c1 (stereo not given) | 5.6µM* | -4% | 2% | -1% | -9% | 3%
COc1cccc([C@@H]2Oc3ccc(OC)cc3[C@H](O)[C@H]2O)c1 | 13% | 7% | -9% | -16% | -4% | .
CCCCc1cc2c(cn1)=C(OC(=O)CCC(=O)OC)C(C)(OC(=O)CC)C(=O)C=2 (stereo not given) | ? | 4%[11.6 µM] | -2%[11.5 µM] | 4%[11.6 µM] | -6% | .
